# From PubChem BioAssay
# Values joined by “and” are separate entries in the source; they are usually repeats but may differ in a detail not shown here. Equal values may be shown once. Active and inactive are the calls of the source. Rule as the data show it, unless noted: active = inhibition above about 80%; inactive = the rest.
# Columns and labels:
# [1] = growth inhibition, single agent or in combination, cell-based, chromothripsis tumors, cisplatin or BGB combos (AID 1671449); details: LFS_MB_P medulloblastoma cells;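 also: cells exposed for 96 hours; 0% = vehicle DMSO and 100% = killing by high DMSO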
# [2] = growth inhibition, single agent and combos, cell-based, chromothripsis tumors, cisplatin or BGB combos (AID 1671450); details: HDN33 neuroblastoma cells, stronger effect = higher value;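 also: cells exposed to compound for four days; 0% = vehicle DMSO and 100% = cell killing by high DMSO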
# [3] = growth inhibition, single agents and combos, ICB984, cell-based, cisplatin or BGB combos, synergistic combos for chromothripsis tumors (AID 1671451; call rule not given here;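 also: cells exposed for 96 hours before readout; 0% = vehicle DMSO and 100% = killing by high DMSO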); details: ICB984 medulloblastoma cells, drug combinations, stronger effect = higher value
# [4] = growth inhibition, single agents and combos, LFS_MB_1R, cell-based, cisplatin or BGB combos, synergistic combos for chromothripsis tumors (AID 1671452); details: LFS_MB_1R medulloblastoma cells, stronger effect = higher value;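 also: cells exposed for 96 hours before readout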
# [5] = growth inhibition, single agents and combos, HTB85, cell-based, BGB or cisplatin IC20 combos, synergistic combos for chromothripsis tumors (AID 1671453); details: HTB85 osteosarcoma cells, drug combinations, stronger effect = higher value;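 also: cells exposed for 96 hours before readout; 0% = vehicle DMSO and 100% = high DMSO killing control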
# [6] = growth inhibition, single agents and combos, CRL2098, cell-based, BGB or cisplatin IC20 combos, synergistic combos for chromothripsis tumors (AID 1671454); details: CRL2098 osteosarcoma cells, drug combinations, stronger effect = higher value;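 also: cells exposed for 96 h before readout; 0% = vehicle DMSO and 100% = killing by high DMSO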
# [7] = growth inhibition, single agents and combos, HD-MB03, cell-based, BGB or cisplatin IC20 combos, synergistic combos for chromothripsis tumors (AID 1671455; in the data active = inhibition above about 83%;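 also: 0% = vehicle DMSO and 100% = high DMSO as cytotoxic control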); details: HD-MB03 medulloblastoma cells, stronger effect = higher value
# [8] = growth inhibition, single agents and combos, UWB1.289, cell-based, BGB or cisplatin combos, synergistic combos for chromothripsis tumors (AID 1671456); details: UWB1.289 ovarian carcinoma cells, stronger effect = higher value;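 also: cells exposed to compound for four days; 0% = vehicle DMSO and 100% = killing by high DMSO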
# [9] = growth inhibition, single agents and combos, LFS_MB_2R, cell-based, cisplatin combos, synergistic combos for chromothripsis tumors (AID 1671457); details: LFS_MB_2R medulloblastoma cells, stronger effect = higher value;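 also: cells exposed to compound for four days before readout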
# [10] = growth inhibition, MDA-MB-436, cell-based, BGB or cisplatin combos, synergistic combos for chromothripsis tumors (AID 1671458; call rule not given here;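 also: cells exposed for 96 hours; 0% = vehicle DMSO and 100% = killing by high DMSO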); details: MDA-MB-436 breast carcinoma growth inhibition, drug combinations, stronger effect = higher value
# [11] = UWB1.289_BRCA1 ovarian cancer growth, cell-based, BGB or cisplatin combinations (AID 1671459); details: UWB1.289 BRCA1 ovarian carcinoma, drug combinations, stronger effect = higher value
# [12] = drug combination toxicity in non-malignant astrocytes – cell-based, BGB or cisplatin IC20 combos, cytotoxicity control for chromothriptic childhood tumor combination screen (AID 1671460); details: Human astrocytes, viability inhibition, drug combinations, at 0.5 µM, stronger effect = higher value;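 also: cells exposed to compounds for 96 hours before viability readout; 0% = vehicle and 100% = killing control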
# [13] = BT084 cell growth, single and combined drugs, ICGC_MB145, cisplatin and BGB IC40 combos (AID 1671461); details: BT084 medulloblastoma cells, drug combinations, stronger effect = higher value;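 also: cells exposed to drugs for 96 hours; 0% = vehicle DMSO and 100% = high DMSO full killing control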
# [14] = RCMB18 cell growth, single agent and combined, cisplatin and BGB IC40 combos (AID 1671462); details: RCMB18 medulloblastoma cells, stronger effect = higher value;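 also: cells exposed to compound for four days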
# [15] = CRL1545 cell growth, single agent and combined, cisplatin and BGB IC20 combos (AID 1671464); details: CRL1545 osteosarcoma cells, stronger effect = higher value;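 also: cells exposed to compound for 96 hours before readout; 0% = vehicle DMSO and 100% = high DMSO killing control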
# [16] = measured here: combination with BGB IC40, at 0.05 µM
# [17] = measured here: combination with cisplatin, at 5 µM, stronger effect = higher value
# [18] = measured here: with BGB IC20 combination, at 0.5 µM
# [19] = measured here: with cisplatin IC20 combination, at 0.5 µM
# [20] = measured here: combination with cisplatin, at 0.5 µM
# [21] = measured here: combination with cisplatin, at 5 µM
# [22] = measured here: with cisplatin IC20, at 5 µM
smiles,measurement,setting,value
O=C(CCCCCCC(=O)Nc1ccc(I)cc1)NO,inhibition,"[1]; at 0.5 µM, stronger effect = higher value",14.6% (inactive)
same,inhibition,"[1]; measured here: combination with BGB IC20, at 0.005 µM",-13.9%
same,inhibition,"[1]; measured here: combination with BGB IC40, at 0.005 µM",-26.4%
same,inhibition,[1]; [16],-4.26%
same,inhibition,"[1]; measured here: combination with cisplatin, at 0.5 µM, stronger effect = higher value",55%
same,inhibition,[1]; [17],112%
same,inhibition,"[2]; BGB combo, at 5 µM",92.7%
same,inhibition,[2]; at 0.5 µM,2.25% (inactive)
same,inhibition,"[2]; cisplatin combo, at 5 µM",96.8%
same,inhibition,[2]; [18],2.67%
same,inhibition,[2]; [19],4.68%
same,inhibition,"[2]; single agent, at 5 µM",96.1%
same,inhibition,"[3]; BGB IC20 combo, at 0.005 µM",-14%
same,inhibition,"[3]; BGB IC40 combo, at 0.005 µM",-21.6%
same,inhibition,"[3]; BGB IC40 combo, at 0.05 µM",79.6%
same,inhibition,[3]; at 0.5 µM,-43% (inactive)
same,inhibition,"[3]; cisplatin combo, at 0.05 µM",78.8%
same,inhibition,"[3]; cisplatin combo, at 0.5 µM",-63.2%
same,inhibition,"[3]; cisplatin combo, at 5 µM",-38.3%
same,inhibition,"[3]; measured here: 5 uM single agent, at 5 µM",-6.51%
same,inhibition,[4]; at 0.5 µM,4.61% (inactive)
same,inhibition,[4]; [16],-30%
same,inhibition,[4]; [20],7%
same,inhibition,[4]; [21],97.8%
same,inhibition,[5]; at 0.5 µM,-14.1% (inactive)
same,inhibition,"[5]; measured here: with BGB IC20, at 0.5 µM",-30.7%
same,inhibition,"[5]; measured here: with BGB IC20, at 5 µM",58%
same,inhibition,"[5]; measured here: with cisplatin IC20, at 0.5 µM",-7.38%
same,inhibition,[5]; [22],98.3%
same,inhibition,"[5]; single agent, at 5 µM",68.5%
same,inhibition,[6]; at 0.5 µM,-40.1% (inactive)
same,inhibition,"[6]; measured here: combination with BGB at IC20, at 0.5 µM",-46.1%
same,inhibition,"[6]; measured here: combination with cisplatin at IC20, at 0.5 µM",-23.5%
same,inhibition,[7]; at 0.5 µM,12.8% (inactive)
same,inhibition,"[7]; measured here: combo with BGB at IC20, at 0.5 µM",5.06%
same,inhibition,"[7]; measured here: combo with cisplatin at IC20, at 0.5 µM",20.3%
same,inhibition,[8]; at 0.5 µM,14.7% (inactive)
same,inhibition,"[8]; measured here: inhibition with BGB combination, at 0.05 µM",-32%
same,inhibition,"[8]; measured here: inhibition with cisplatin combination, at 0.05 µM",-13.2%
same,inhibition,[9]; at 0.5 µM,-12.8% (inactive)
same,inhibition,[9]; [20],3.62%
same,inhibition,[9]; [21],99%
same,inhibition,[10]; at 0.5 µM,-16.9% (inactive)
same,inhibition,"[10]; measured here: BGB combination, at 0.5 µM",-27.7%
same,inhibition,"[10]; measured here: BGB combination, at 5 µM",49.2%
same,inhibition,"[10]; measured here: cisplatin combination, at 0.5 µM",-20.6%
same,inhibition,"[10]; measured here: cisplatin combination, at 5 µM",53.6%
same,inhibition,"[11]; BGB combination, concentration series, at 5 µM",84.7%
same,inhibition,[11]; at 0.5 µM,7.03% (inactive)
same,inhibition,"[11]; cisplatin combination, concentration series, at 5 µM",105%
same,inhibition,[12],29.2% (inactive)
same,inhibition,[12]; measured here: combo with BGB IC20,30.5%
same,inhibition,[12]; measured here: combo with cisplatin IC20,21.3%
same,inhibition,[13]; at 0.5 µM,12.2% (inactive)
same,inhibition,"[13]; cisplatin combination, at 0.5 µM",29.6%
same,inhibition,"[13]; cisplatin combination, at 5 µM",105%
same,inhibition,"[13]; measured here: BGB IC40 combination 0.05 uM, at 0.05 µM",-26.1%
same,inhibition,"[13]; single agent, at 5 µM",103%
same,inhibition,[14]; at 0.5 µM,20.3% (inactive)
same,inhibition,"[14]; cisplatin combo, at 5 µM",94.9%
same,inhibition,"[14]; measured here: BGB IC40 combination, at 0.05 µM",-10.7%
same,inhibition,[14]; [20],54.3%
same,inhibition,"[14]; single agent, at 5 µM",85.9%
same,inhibition,[15]; at 0.5 µM,46.9% (inactive)
same,inhibition,[15]; [18],39.3%
same,inhibition,[15]; [19],50.7%
same,inhibition,"[15]; single agent, at 0.05 µM",-7.66%
same,inhibition,"[15]; single agent, at 5 µM",95.3%
COc1cccc2c1C(=O)c1c(O)c3c(c(O)c1C2=O)CC(O)(C(=O)CO)CC3OC1CC(N)C(O)C(C)O1 (stereo not drawn),inhibition,[1]; [17],118% and 119% and 108%
same,inhibition,"[2]; single agent, at 5 µM",99.7% and 99.6%
same,inhibition,[5]; at 0.5 µM,98.7% (active) and 98.9% (active) and 98.5% (active)
same,inhibition,[5]; [22],99.4% and 99.6% and 99.7%
same,inhibition,"[15]; single agent, at 5 µM",99.7% and 99.6% and 99.8%
